Laboratory results: ChEMBL document CHEMBL4513216, “Probing the Open Global Health Chemical Diversity Library for Multistage-Active Starting Points for Next-Generation Antimalarials” (ACS Infect Dis, 2020)
Among all 68,000 compounds or so, about 2,700 (4%) showed an effect of 50% or more. The full list was thinned out, with strong results kept by preference.

system: Plasmodium berghei; test: Screen against P. berghei liver stage (PbLuc), transformed with Luciferase, at 2uM; assay type: functional, HepG2; settings: tested at 2 uM

Structure (SMILES)	INHIBITION [%]
CC[C@@H]1N(Cc2ccncc2)CCC[C@]12CCC(=O)N2CCOC	28.86
COCCn1/c(=N\C(=O)CN(C)S(C)(=O)=O)sc2cc(C)ccc21	29.19
CCN(CC)C(CNC(=O)c1ccc(-n2cncn2)cc1)c1ccsc1 (stereo unspecified)	-12.13
CC1(C)Oc2ccc(NC(=O)c3ccc(=O)[nH]n3)cc2O1	10.43
O=C(CN1CCCCCC1=O)NCC1CCN(c2ccccc2)C1 (stereo unspecified)	-17.17
O=C(CC1CC1)NC[C@]12COC[C@H]1CN(c1ncccn1)C2	22.36
O=C(NCCCn1ccnn1)C1CCCN(C2CCCC2)C1 (stereo unspecified)	27.11
O=C(NCc1ccccc1OCC1CC1)C1CCOC1 (stereo unspecified)	14.82
CC(C)c1noc(CN2CCOCC2C)n1 (stereo unspecified)	27.86
Cc1nc(NCc2ccc(C)o2)cc(C2CCNCC2)n1	7.42
Cc1nn(C)c(N2CCOCC2)c1CNCc1ccoc1C	10.4
N[C@@H]1CC[C@H](C(=O)NCCc2nc(-c3ccccc3)cs2)C1	60.18
COCc1cnc2n1CCN(C(=O)c1cc3ccccc3o1)C2C (stereo unspecified)	-29.49
NC(=O)CSCC(=O)NCC1CCCC1	60.79
CCOc1ccc(S(=O)(=O)NCCc2ccc(N(C)C)cc2)cc1F	21
N#Cc1cn(C2CC2)c(=O)n(CC(O)c2ccc(Cl)cc2)c1=O (stereo unspecified)	28.33
Cn1cc(CN2CCCC3(CCN(c4cccnc4)C3=O)C2)cn1 (stereo unspecified)	-7.09
OC1CCN(c2ccnc(NCCc3ccccc3Cl)n2)C1 (stereo unspecified)	0.72
Cc1nc(C)n(CC2CN(c3ccc(C#N)cn3)CCO2)n1 (stereo unspecified)	-16.42
O=C(N[C@@H]1CN(Cc2ccc3[nH]ccc3c2)C[C@H]1O)c1cscn1	-0.83
FC(F)(F)c1ccnc(N2CCCC(N3CCOCC3)C2)c1 (stereo unspecified)	60.13
CCc1csc(C2CCCN(C(=O)c3ccc(OC)nn3)C2)n1 (stereo unspecified)	11.18
C/C(NC(=O)c1ccccn1)=C1\C(=O)C[C@@H]2[C@H]1C2(C)C	52.74
COc1ccc(OCCN(C)S(=O)(=O)c2cnn(C)c2)cc1	83.12
CC1N(CC2CC2)C(=O)COC12CCN(C(=O)c1cccs1)CC2 (stereo unspecified)	32.04
CCOCC1CN(S(C)(=O)=O)Cc2cnn(C)c21 (stereo unspecified)	18.97

Structure (SMILES)	INHIBITION [%]
Cc1cc(CN(C)C(C(=O)O)c2cccc(C(F)(F)F)c2)on1 (stereo unspecified)	-53
Cc1cccc(CN2CCC3(CCN(c4ccccn4)C3)C2=O)c1 (stereo unspecified)	17.39
CC(=O)N1CCN(C(=O)C[C@@H]2C[C@@H](C(C)C)[C@H](CC#N)C=C2C)CC1	46.32
CCC(=O)NC1CCCN(C(=O)Nc2cc(-c3ccccc3)on2)C1 (stereo unspecified)	80.45
Cc1nnc2n1CCN(C(=O)C(C)Oc1ccc(C#N)cc1)C2 (stereo unspecified)	35.56
Cc1cc(S(=O)(=O)N2CCC(N3CCC(O)C3)CC2)c(Cl)cc1Cl (stereo unspecified)	55.73
Fc1ccccc1-c1nnn(CCCc2nn[nH]n2)n1	-1.29
COc1ccc(Oc2ncccc2C(F)(F)F)cc1CN1CCCC1	20
CCN(CC)C(=O)C1CCCN(CC(=O)Nc2c(C)nn(CC)c2C)C1 (stereo unspecified)	23.58
O=C(NCCc1nnc2n1CCC2)N1CCC2(CCCCC2)C1	-9.03
CCN1CCC(CC(=O)NCc2nc(C)cc(C)n2)CC1	-28.09
CC(C)N1CC[C@H]2[C@H](C[C@@H](Cn3cncn3)N2c2nccs2)C1	27.61
CN(C)c1nccc(N2CCO[C@H]3CN(Cc4ccco4)C[C@H]32)n1	28.14
O=S(=O)(NC1=NCN(CCc2cccs2)CN1)c1ccccc1	18.22
CCc1n[nH]c(C(=O)N2CCCC3(CN(C)C(=O)O3)C2)c1C (stereo unspecified)	51.9
Cc1ccc(CN2CCCC23Cc2ccccc2CNC3=O)cc1 (stereo unspecified)	-14.74
COc1ncccc1NC(=O)N(Cc1ccco1)C1CC1	20.93
OCC1(Cc2ccc(Cl)cc2)CCN(Cc2ccccc2O)CC1	-58.31
CC(C)[C@@H]1CN(C(=O)C2(c3ccccc3)CC2)C[C@H]1C(=O)O	69.67
OCCN1CCN(Cc2coc(-c3cccc(F)c3)n2)CC1	45.83
Cn1cnc2c1CCN(Cc1csc(-c3ccccc3)n1)C2	6.3
CC(CNC(=O)c1cnccn1)Oc1ccc(F)cc1 (stereo unspecified)	52.84
O=S1(=O)NCC2(CCCN(Cc3ccccn3)C2)Oc2ncccc21 (stereo unspecified)	-30.35
Cc1csc(CCNc2ccc(C#N)cn2)n1	20.29
O=C(Nc1cccnc1)[C@@H]1C[C@H]2OCC[C@H]2N(Cc2nccs2)C1	1.06
COc1ccc(CC(=O)N2CC[C@H](CO)[C@H](O)C2)c(OC)c1	26.93

Structure (SMILES)	INHIBITION [%]
CN1CCCC(CCC(=O)NCCc2nnc(N)s2)C1 (stereo unspecified)	49.25
O=C(NCc1ccc(Cl)s1)NCc1nnc2n1CCCCC2	15.28
Cc1noc(C)c1CCC(=O)NC(C)c1nnc2n1CCC2 (stereo unspecified)	20.31
O=C(NC1CCC1)[C@@H]1CCO[C@@H]2CCN(C3CCCC3)C[C@@H]21	23.93
CCc1noc(C)c1C(=O)N1C[C@H](NS(C)(=O)=O)[C@@H](C2CC2)C1	5.47
COCCN(C(=O)c1nc(-c2ccco2)sc1C)C1CC1	-7.16
CCn1ccnc1CN1CCNCC1C (stereo unspecified)	-47.18
CN(CCCc1cnn(C)c1)Cc1cc2n(n1)CCNC2	19.66
Cc1nc2ccccc2nc1CN1CCCCC1Cn1cncn1 (stereo unspecified)	12.74
CNC(=O)[C@@]12CCO[C@@H]1CCN(Cc1ccc3c(c1)OCO3)C2	39.02
c1cnn(CC2CN(Cc3csc(C4CCCCC4)n3)CCO2)c1 (stereo unspecified)	-43.79
CC(C)NS(=O)(=O)c1cc(C(=O)O)cc(-c2ccccc2C#N)c1	-10.44
Cc1nc(C)c(CNCC2CCCn3ccnc32)s1 (stereo unspecified)	50.59
Cn1c(CN2CCOC[C@H]2c2nc(C(C)(C)C)co2)nc2ccccc21	-39.35
NC(=O)N1CCCC1COC(=O)c1ccc(F)cc1Br (stereo unspecified)	6.47
Cc1ccccc1C(=O)NCC(O)c1ccc(F)c(F)c1 (stereo unspecified)	60.13
CNc1cc(C2CCCN2Cc2ccc(OCC(=O)O)cc2)ccn1 (stereo unspecified)	29.06
CN(C)c1ccc(C(=O)N2CCCC(n3cccn3)C2)cn1 (stereo unspecified)	39.54
O=C(CN1CCN(c2ncnc3cccc(F)c23)CC1)N1CCCC1	-11.35
CCn1cc(CN2CCN(CC(O)c3ccc(C)cc3C)CC2)c(C)n1 (stereo unspecified)	54.9
O=S(=O)(N1CCOCC1)N1CCC(Oc2cnccn2)CC1	-7.91
C=Cc1ccc(C(=O)NC2CCCc3nc(N(C)C)ncc32)cc1 (stereo unspecified)	34.61
Cn1ccnc1CN1CCCC2(CCN(CC3CCCO3)CC2)C1 (stereo unspecified)	26.46
CC1=N[C@@]2(CC[C@@H]3CN(Cc4ccc(C)cc4)C[C@@H]32)C(=O)N1CC1CC1	41.38
CO[C@H]1CC[C@H]2[C@H]1OCCN2C(=O)C1=CCCC1	28.81
COc1cc2c(cc1-c1nc3c(cnn3C(C)C3CC3)[nH]1)OCO2 (stereo unspecified)	67.28

Structure (SMILES)	INHIBITION [%]
CCN(CC)C1CCN(C(=O)c2cc(-n3cccn3)ccc2Cl)CC1	-16.01
CC1CCN(C(=O)c2cc(NC(=O)c3ccccc3)n(C)n2)CC1	-57.06
Cc1nc(N2CCOc3ccc(CO)cc3C2)c2nc(C)oc2n1	34.52
CC(C)c1nc(C2CCCN(C(=O)CCCn3cncn3)C2)no1 (stereo unspecified)	-45.72
CC(C)c1nc(C(=O)N2CCCC(N)CC2)cs1 (stereo unspecified)	-66.05
Cc1nc(C2CCN(S(C)(=O)=O)CC2)nc2c1CCC(=O)N2CC(C)C	0.12
O=C(C1CCC1)N1CCCn2nc(CNc3ncccn3)cc2C1	52.47
Cc1nc(CNCc2ccc(OC34CCCN(CC3)C4)cc2)n[nH]1 (stereo unspecified)	-2.62
O=C(NC1CCC1)[C@@H]1CCO[C@@H]2CCN(C3CCCC3)C[C@H]21	51.26
CC(NC(N)=O)C(=O)N1CCCN(Cc2nccn2C(C)C)CC1 (stereo unspecified)	-7.5
CCC(NC(=O)c1cnc(N(C)C)nc1C)c1ccc(S(C)(=O)=O)cc1 (stereo unspecified)	70.81
CCNC(=O)CNC(=O)c1nc(C2CC2)n(-c2ccccc2Cl)n1	13.01
COCc1ccccc1C(=O)N1CCCC(n2nc(C)cc2C)C1 (stereo unspecified)	21.91
CN(C)c1ccc(NC(=O)C2CN(Cc3ccccc3)CCO2)cn1 (stereo unspecified)	12.94
CNc1cc2c(nn1)CCN(C(=O)c1ccc3c(c1)CCC3)C2	29.12
Cc1cnn(CC(C)NCc2nc(-c3cccnc3)no2)c1 (stereo unspecified)	-36.24
CCOc1ccccc1OC1CCN(C(=O)c2cnns2)CC1	73.34
COc1cc2[nH]c(=O)c(CN3CCC[C@@H]3C(N)=O)cc2c(OC)c1OC	-30.15
Cc1cccc(N2CC[C@H]3[C@H]2CCN3C(=O)c2cnn(C)c2)n1	3.56
CC1CCC(O)(CN2CCN(CCNC(=O)C3CCC3)CC2)CC1 (stereo unspecified)	-81.41
CNC(=O)c1cc(C)n(-c2cccc(OC)c2)c1C	31.7
O=C(NCc1ccco1)N1CCC(n2ccc(C(F)(F)F)n2)CC1	-43.09
CN(CCOc1ccc(C#N)cc1)CC1CCS(=O)(=O)C1 (stereo unspecified)	14.59
